In PubChem BioAssay (EPA / NIEHS):
Results filed as inconclusive are left out. The source made the active and inactive calls. Rule for the calls, unless noted: active = hit-call score of the fitted dose curve at least 0.9, where 1 is the maximum; inactive = score below 0.9.

Legend:
[1] = target: Cellular tumor antigen p53 (Homo sapiens) (UniProt P04637); test: TOX21_p53_BLA_p2_ratio: Tox21 HCT-116 p53 Agonism Beta-lactamase Assay, Ratio, Phase 2 (AID 2283592; active = hit-call score of the fitted dose curve at least 0.9, where 1 is the maximum)
Cellular tumor antigen p53 (Homo sapiens), sequence (P04637 whole entry, looked up): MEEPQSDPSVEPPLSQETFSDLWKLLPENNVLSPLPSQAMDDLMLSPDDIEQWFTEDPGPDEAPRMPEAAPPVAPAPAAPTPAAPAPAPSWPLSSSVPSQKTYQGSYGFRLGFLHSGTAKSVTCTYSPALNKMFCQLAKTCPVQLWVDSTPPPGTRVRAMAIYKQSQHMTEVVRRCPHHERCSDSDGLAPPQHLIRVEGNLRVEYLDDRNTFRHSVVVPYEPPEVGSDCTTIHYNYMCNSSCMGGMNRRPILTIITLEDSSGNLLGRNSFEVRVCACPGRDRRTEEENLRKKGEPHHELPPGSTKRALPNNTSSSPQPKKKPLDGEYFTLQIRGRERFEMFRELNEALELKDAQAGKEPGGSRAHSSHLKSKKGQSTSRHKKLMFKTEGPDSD
Outline: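 In this cell-based reporter format, HCT116 cells were dosed with chemicals delivered from DMSO by 217-fold dilution and incubated 16 h at 37C. Emission at 460 and 530 nm after 2 h CCF4-AM loading provided the ratio, fitted upward versus DMSO.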

[2] = TOX21_p53_BLA_p3_viability: Viability Assessment in the Tox21 HCT-116 p53 Agonism Beta-lactamase Assay, Phase 3 (AID 2283593; active = hit-call score of the fitted dose curve at least 0.9, where 1 is the maximum;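 note: cells exposed to compound for 16 h before reading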)
Outline: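 HCT116 cells, 4000/well, dosed 5 h after plating by pin transfer (217-fold dilution from DMSO stock) and incubated 16 h at 37C, 5% CO2. Viability read as ATP luminescence with CellTiter-Glo after 30 min at room temperature.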

[3] = target: Cellular tumor antigen p53 (Homo sapiens) (UniProt P04637); test: TOX21_p53_BLA_p3_ratio: Tox21 HCT-116 p53 Agonism Beta-lactamase Assay, Ratio, Phase 3 (AID 2283596; active = hit-call score of the fitted dose curve at least 0.9, where 1 is the maximum)
Outline: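 HCT116 p53-bla cells (4000/well) given compound in DMSO (217-fold dilution) after 5 h, incubated 16 h at 37C. CCF4-AM substrate 2 h at room temperature; 460/530 nm emission ratio, gain fitted against DMSO.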

[4] = target: Cellular tumor antigen p53 (Homo sapiens) (UniProt P04637); test: TOX21_p53_BLA_p5_ratio: Tox21 HCT-116 p53 Agonism Beta-lactamase Assay, Ratio, Phase 5 (AID 2283599; active = hit-call score of the fitted dose curve at least 0.9, where 1 is the maximum)
Outline: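 HCT-116 p53-bla cells (4000/well) plated 5 h, dosed with compound (217-fold DMSO dilution) for 16 h at 37 C; CCF4-AM substrate 2 h at room temperature. Activity is the 460/530 nm emission ratio (405 nm excitation), fitted in gain-of-signal direction versus DMSO.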

[5] = TOX21_p53_BLA_p5_viability: Viability Assessment in the Tox21 HCT-116 p53 Agonism Beta-lactamase Assay, Phase 5 (AID 2283600; active = hit-call score of the fitted dose curve at least 0.9, where 1 is the maximum)
Outline: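 Compounds, pinned from DMSO at 217-fold dilution, were left on the cells for 16 h. The viability endpoint was ATP content measured by CellTiter-Glo luminescence, where falling signal reflects cytotoxicity.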

[6] = target: Cellular tumor antigen p53 (Homo sapiens) (UniProt P04637); test: TOX21_p53_BLA_p4_ratio: Tox21 HCT-116 p53 Agonism Beta-lactamase Assay, Ratio, Phase 4 (AID 2283601; active = hit-call score of the fitted dose curve at least 0.9, where 1 is the maximum)
Outline: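 HCT-116 p53 beta-lactamase reporter cells (4000/well) preincubated 5 h, then compound (217-fold dilution of DMSO stock) for 16 h at 37C. CCF4-AM substrate added 2 h at room temperature; 460/530 nm emission ratio fitted upward versus DMSO.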

[7] = CCTE_Shafer_MEA_acute_spike_number: CCTE's Neural Acute Assay for Total Number of Spikes, Shafer Lab (AID 2284008)
Outline: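 Rat cortical cultures, DIV 13/15, 37 C. 40 min baseline rec, cpd 0.03-40 uM, 40 min post-dose rec. Band-pass 300-5000 Hz, spike threshold 8x rms; % change in spike count per well, DMSO neg ctrl, loss-of-signal fit.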

[8] = CCTE_Shafer_MEA_acute_firing_rate_mean: CCTE's Neural Acute Assay for Mean Firing Rate, Shafer Lab (AID 2284009);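 note: analyzed for loss of signal so actives lower firing rate relative to DMSO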
Outline: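 Rat primary cortical neurons on 48-well MEA plates, dosed at 0.03-40 uM on DIV 13 or 15; 40 min spontaneous activity recorded at 37 C before and after compound. Spike rate per electrode averaged per well, expressed as percent change from baseline.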

[9] = CCTE_Shafer_MEA_acute_burst_number: CCTE's Neural Acute Assay for Single-Electrode Bursts, Shafer Lab (AID 2284013)
Outline: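 Primary rat cortical neurons on 16-electrode MEA wells, treated on DIV 13 or 15 with compound at 0.03-40 uM. Single-electrode burst count from 40-min recordings at 37 C before and after exposure; percent change from baseline per well, DMSO negative control.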

[10] = CCTE_Shafer_MEA_acute_burst_duration_mean: CCTE's Neural Acute Assay for Mean Burst Duration, Shafer Lab (AID 2284014);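 note: hits are decreases in mean burst duration relative to DMSO controls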
Outline: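 Rat primary cortical neurons on 48-well MEA, treated at DIV 13 or 15 with 0.03-40 uM in at least 3 wells. Value is percent change in mean burst duration, comparing 40 min recordings at 37 C before and during exposure.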

[11] = CCTE_Shafer_MEA_acute_per_burst_spike_number_mean: CCTE's Neural Acute Assay for Average Number of Spikes Per Burst, Shafer Lab (AID 2284015);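 note: hits are decreases in mean spikes per burst versus baseline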
Outline: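 Primary rat cortical neurons on 48-well MEA plates, treated on DIV 13 or 15 at 0.03-40 uM. Spontaneous activity recorded 40 min before and 40 min after compound at 37 C; percent change in mean spikes per single-electrode burst per well, fitted in the loss direction versus DMSO.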

[12] = CCTE_Shafer_MEA_acute_interburst_interval_mean: CCTE's Neural Acute Assay for Mean Interburst Interval, Shafer Lab (AID 2284016);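 note: percent change of mean interburst interval versus each well's own pre-dose baseline; curves fitted for decrease in interburst interval relative to DMSO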
Outline: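 Primary rat cortical neurons on 16-electrode MEA wells were recorded 40 min at baseline on DIV 13 or 15, then 40 min after compound (0.03-40 uM), at 37 C. Value is percent change in mean interburst interval per well, DMSO as negative control.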

[13] = CCTE_Shafer_MEA_acute_burst_percentage_mean: CCTE's Neural Acute Assay for Percentage of Spikes in a Burst, Shafer Lab (AID 2284017);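 note: curve fitted for loss of signal so potency reflects decreased burst percentage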
Outline: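 Primary rat cortical neurons on 16-electrode MEA wells; 40 min baseline recorded at DIV 13 or 15, then 40 min after compound (0.03-40 uM) at 37 C. Well-mean fraction of spikes in single-electrode bursts; percent change from baseline, DMSO as negative control.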

[14] = CCTE_Shafer_MEA_acute_burst_percentage_std: CCTE's Neural Acute Assay for Standard Deviation of Burst Percentage, Shafer Lab (AID 2284018);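 note: fitted in the negative direction so actives lower burst percentage SD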
Outline: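 Rat primary cortical neurons on 48-well MEAs, DIV 13 or 15, 37 C. 40-min baseline then 40-min recording with compound (0.03-40 uM); well-level SD of per-electrode burst spike percentage, expressed as percent change from baseline.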

[15] = CCTE_Shafer_MEA_acute_per_network_burst_spike_number_mean: CCTE's Neural Acute Assay for Average Number of Spikes in a Network Burst, Shafer Lab (AID 2284019)
Outline: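 Rat primary cortical neurons on 48-well MEA at DIV 13 or 15, 37 C; compounds 0.03-40 uM, at least three wells each. 40-min baseline then 40-min exposure recording; percent change in mean spikes per network burst.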

[16] = CCTE_Shafer_MEA_acute_per_network_burst_spike_number_std: CCTE's Neural Acute Assay for Standard Deviation of Number of Spikes in a Network Burst, Shafer Lab (AID 2284020);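 note: fitted for decrease in spike-number SD versus DMSO so actives lower it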
Outline: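 Rat primary cortical neurons on 48-well MEA (16 electrodes/well), treated DIV 13 or 15 at 0.03-40 uM, ≥3 wells per compound. 40 min recordings at 37 C before and after dosing; value is percent change in network-burst spike-number SD, negative direction vs DMSO.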

[17] = CCTE_Shafer_MEA_acute_per_network_burst_electrodes_number_mean: CCTE's Neural Acute Assay for Mean Number of Electrodes in a Network Burst, Shafer Lab (AID 2284021);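 note: curves fitted for decreases only so hits reduce electrodes per burst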
Outline: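 Readout: % change in mean electrodes active per network burst, post- vs pre-treatment, each well. Spikes detected at 8x rms noise after 300-5000 Hz band-pass; rat cortical cultures, DIV 13/15, compounds 0.03-40 uM, DMSO baseline.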

[18] = CCTE_Shafer_MEA_acute_network_burst_percentage: CCTE's Neural Acute Assay for Percentage of Network Bursts, Shafer Lab (AID 2284022);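 note: curves fitted for loss so actives lower network burst percentage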
Outline: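 Rat cortical cultures, DIV 13/15; 20 min equilibration, 40 min baseline, compound 0.03-40 uM, 40 min recording, 37 C. Spikes: 300-5000 Hz band-pass, threshold 8x rms noise. Readout: % change in network-burst spike fraction; loss direction vs DMSO.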

[19] = CCTE_Shafer_MEA_acute_cross_correlation_HWHM: CCTE's Neural Acute Assay for Cross Correlation at Half Width at Half Maximum, Shafer Lab (AID 2284026);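 note: percent change per well from pre-dose baseline in spike cross-correlogram half width; hits are a decrease in cross-correlogram half width relative to DMSO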
Outline: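 Read-out: half width at half maximum of action-potential cross-correlogram, percent change versus pre-treatment baseline, fitted in loss direction against DMSO. Rat cortical cultures, DIV 13 or 15, dosed 0.03-40 uM, 40-min recordings at 37 C.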

[20] = CCTE_Shafer_MEA_acute_synchrony_index: CCTE's Neural Acute Assay for Synchrony, Shafer Lab (AID 2284027);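 note: network synchrony index of spontaneous spiking in primary rat cortical neurons on MEAs; fitted for loss of signal so actives lower synchrony relative to DMSO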
Outline: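 Primary rat cortical neurons on 16-electrode MEA wells were recorded 40 min at baseline (DIV 13 or 15) and 40 min after compound (0.03-40 uM) at 37 C. Synchrony index (0-1) expressed as percent change from baseline, versus DMSO.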

[21] = CCTE_Shafer_MEA_dev_firing_rate_mean: CCTE's Neural Network Formation Assay for Mean Firing Rate, Shafer Lab (AID 2284031)
Outline: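 Primary rat cortical neurons on 48-well, 16-electrode MEAs (PEI-coated, laminin at plating), exposed from day 0 with compound renewed at DIV 5 and 9. Spikes recorded DIV 5, 7, 9, 12; well-mean firing rate collapsed to trapezoidal AUC, loss-of-signal vs DMSO.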

[22] = CCTE_Shafer_MEA_dev_per_burst_spike_percent: CCTE's Neural Network Formation Assay for Percent of Spikes in a Burst, Shafer Lab (AID 2284032);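 note: fitted as a decrease in burst spike percentage below DMSO baseline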
Outline: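 Rat primary cortical neurons on 16-electrode MEA wells, dosed from plating day 0 for 12 days with renewal on DIV 5 and 9; spikes-in-bursts percentage averaged over bursting electrodes, collapsed as AUC across days 5, 7, 9, 12; loss direction versus DMSO.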

[23] = CCTE_Shafer_MEA_dev_active_electrodes_number: CCTE's Neural Network Formation Assay for Number of Active Electrodes, Shafer Lab (AID 2284040; active = hit-call score of the fitted dose curve at least 0.9, where 1 is the maximum;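 note: potency for loss of active electrodes versus DMSO so lower counts are hits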)
Outline: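 Rat cortical primary cultures, 1.5 x 10^5 cells/well, PEI-coated MEA, laminin drop. Continuous exposure DIV 0–12; full media/compound change DIV 5, 9. Readout: electrodes with mean firing ≥5 spikes/min; AUC across days; loss vs DMSO.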

[24] = CCTE_Shafer_MEA_dev_bursting_electrodes_number: CCTE's Neural Network Formation Assay for Number of Bursting Electrodes, Shafer Lab (AID 2284043; active = hit-call score of the fitted dose curve at least 0.9, where 1 is the maximum;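 note: potency is for loss of bursting electrodes relative to DMSO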)
Outline: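 Primary rat cortical neurons plated on 16-electrode MEA wells, exposed from day 0 with compound renewed at DIV 5 and 9. Electrodes bursting ≥1 burst per 2 min counted on days 5, 7, 9 and 12; trapezoidal AUC across days, fitted for loss versus DMSO.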

[25] = CCTE_Shafer_MEA_dev_per_burst_interspike_interval: CCTE's Neural Network Formation Assay for Burst Interspike Interval, Shafer Lab (AID 2284044);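 note: potency for a decrease of within-burst interspike interval below DMSO level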
Outline: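 Readout is the average time between spikes inside single-electrode bursts, taken as a well mean across bursting electrodes. Cortical neurons from rat developed networks on MEA plates under continuous 12-day exposure; recordings on days 5, 7, 9 and 12 were integrated by trapezoidal AUC.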

[26] = CCTE_Shafer_MEA_dev_burst_duration_mean: CCTE's Neural Network Formation Assay for Mean Burst Duration, Shafer Lab (AID 2284045)
Outline: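 Primary rat cortical neurons on 48-well 16-electrode MEA plates, exposed from day 0 with renewal at DIV 5 and 9; spontaneous activity recorded on days 5, 7, 9, 12. Well-mean burst duration across bursting electrodes, collapsed as trapezoidal AUC; DMSO baseline.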

CC1(C)[C@H](C=C(Cl)Cl)[C@@H]1C(=O)O[C@@H](C#N)c1cccc(Oc2ccccc2)c1
outcome [1]: inactive
outcome [2]: inactive
outcome [3]: inactive
outcome [4]: inactive
outcome [5]: inactive
outcome [6]: inactive
outcome [7]: inactive
outcome [8]: inactive
outcome [9]: inactive
outcome [10]: inactive
AC50 [11]: 2.61 µM (active)
AC50 [12]: 1.12 µM (active)
AC50 [13]: 2.24 µM (active)
outcome [14]: inactive
outcome [15]: inactive
AC50 [16]: 682 nM (active)
AC50 [17]: 1.23 µM (active)
AC50 [18]: 2.98 µM (active)
AC50 [19]: 15 µM (active)
AC50 [20]: 1.39 µM (active)
outcome [21]: inactive
AC50 [22]: 8.96 µM (active)
AC50 [23]: 15 µM (active)
AC50 [24]: 8.64 µM (active)
AC50 [25]: 4.06 µM (active)
outcome [26]: inactive
